PubChem BioAssay AID651821 (The Scripps Research Institute Molecular Screening Center, 2012)
Among all 370,000 compounds or so, about 4,700 (1.3%) were called active. Only a selection was taken, and actives are over-represented in it overall. A number with no mark means an inactive call.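 The calls were made as follows: active = inhibition above the plate cutoff, the mean of all test compounds on that plate plus 3 SD (cut at about 35% in these data); inactive = the rest.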

Test: binders of r(CAG) RNA repeats, primary screen, biochemical, fluorescence (AID 651821);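 also: 0% = DMSO alone and 100% = 100 µM mitoxantrone as full dye displacement; higher means more dye released from RNA so lower well fluorescence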
Conditions: r(CAG) RNA repeat, TO-PRO-1 dye displacement fluorescence; at 3 µM; hits give high values

Point of comparison: CCOc1ccc(NC(=O)CSc2nc3ccccc3c(=O)n2Cc2cccs2)cc1, inhibition 1.43%. Against it:
- Cc1cc(=O)[nH]c(SCC(=O)Nc2ccc(F)cc2F)n1 — higher, 7.71%
- CN(C)CC(=O)N[C@@H]1C[C@@H]2O[C@H](CO)CC[C@@H]2O[C@@H]1CCc1ccc(C#Cc2ccccc2)cc1 — higher, 2.31%
- COC(=O)[C@]12C[C@H](CC(=O)NCCC(C)C)C(=O)N(CCc3ccc(OC)c(OC)c3)C1=C[C@H](C(C)(C)C)O[C@@H]2C — lower, 0.35%
- CC(C)[C@H]1COCCS(=O)(=O)N1Cc1ccccc1-c1cccc2c1sc1ccccc12 — higher, 9.63%
- CCN(CCCNC(=O)C1CCN(S(=O)(=O)c2cnc[nH]2)CC1)c1ccccc1 — higher, 1.6%
- COc1ccc(CCNC(=O)COC(=O)c2cc(=O)c3ccccc3o2)cc1 — lower, 0.17%
- COc1ccc(CNC(=O)COC(=O)C(CCSC)N2C(=O)c3ccccc3C2=O)cc1 (stereo unspecified) — higher, 3.76%
- CCOC(=O)[C@]12CCCCC/C=C\1N(Cc1ccc(OC)cc1)C(=O)[C@H]2CC(=O)NCCCN1CCCC1=O — lower, 0.52%
- COC(=O)[C@]12C[C@H](CC(=O)NCc3ccccc3)C(=O)N(Cc3ccccc3)C1=C[C@H](COCc1ccccc1)O[C@@H]2C — higher, 8.61%
- Cc1ccc(-c2nc(C3CCCN(S(=O)(=O)c4ccc(Br)s4)C3)no2)cc1 (stereo unspecified) — higher, 5.63%
- C=CCN=C1NC(c2cccc(C(F)(F)F)c2)C(C(=O)OC)=C(C)N1C (stereo unspecified) — higher, 6.1%
- Cc1cc(C)cc(OCC(=O)NCc2cc(C)nc3ccccc23)c1 — lower, -3.64%
- Cc1cc(C(=O)NNC(=O)c2cccc(S(=O)(=O)N3CCOCC3)c2)c2ccccc2n1 — lower, 0.6%
- CCOC(=O)CNC(=O)N(C)[C@H]1C[C@H]2c3[nH]c4c(-c5ccc6c(c5)OCO6)cccc4c3CCN2C(=O)[C@H]1[C@H](C)O — higher, 9.34%
- COCCNC(=S)Nc1cc(S(=O)(=O)N2CCOCC2)ccc1N1CCCCC1 — higher, 1.62%
- Cc1cc(OCCCC(=O)Nc2cc(S(=O)(=O)N3CCOCC3)ccc2N2CCOCC2)ccc1Cl — higher, 2.46%
- O=C(C(=O)N1CCC(c2ccccc2)CC1)c1ccccc1 — lower, 1.3%
- CCOC(=O)c1cccc(NC(=O)CN(C)S(=O)(=O)c2ccc(-c3cocn3)s2)c1 — higher, 2.95%
- O=C(CSc1nnc(-c2ccccn2)n1-c1ccccc1)Nc1ccc2cn[nH]c2c1 — higher, 3.05%
- O=C(Nc1cccc(Cl)c1)OC1CC2CC1[C@H]1CCCCN1[C@H]2Cc1ccccc1 (stereo partly specified) — higher, 7.48%
- Cc1ccccc1OS(=O)(=O)c1cccc([N+](=O)[O-])c1 — lower, 0.69%
- O=C(NCC1CCCO1)/C(=C/c1ccc(Cl)cc1)NC(=O)c1ccccc1 (stereo unspecified) — lower, -2.17%
- CCn1cc(/C=C(\NC(=O)c2ccc(C)cc2)C(=O)NCCN2CCOCC2)c2ccccc21 — lower, -0.63%
- Cc1nc2ccc(C(=O)N3CCN(C(=O)C(C)(C)C)CC3)cc2n1C1CCCC1 — lower, 0.89%
- O=C1CC[C@@H](COc2ccc3[nH]cc(-c4ccccc4)c3c2-c2ccccc2)N1 — higher, 6.86%
- CC(=O)O[C@H]1CC[C@@]2(C)[C@@H](CC[C@@H]3[C@@H]2CC[C@]2(C)[C@@H](C(C)(C)O)C[C@@H]32)C1 — higher, 5.36%
- O=C(N[C@H](Cc1ccccc1)C(=O)N1CCCN(Cc2cccs2)CC1)[C@H]1O[C@@H](n2ccc(=O)[nH]c2=O)[C@H](O)[C@@H]1O — higher, 1.68%
- O=S1(=O)c2ccc(Br)cc2-n2nncc2CN1Cc1cccc(Cl)c1 — higher, 7.4%
- C=C(Cl)COC(=O)C1C2C=CC(C2)C1C(=O)O (stereo unspecified) — lower, -2.82%
- Cc1noc(C)c1S(=O)(=O)NCCc1ccc(S(N)(=O)=O)cc1 — higher, 2.53%
- COC(=O)C[C@@H]1CC[C@H]2[C@@H](COc3ccc(NS(=O)(=O)CC(F)(F)F)cc3C(=O)N2C)O1 — higher, 2.52%
- COc1ccc(Cn2c(O)c(/C=C3/C=CC=N3)c(=O)[nH]c2=O)cc1 — higher, 4.64%
- COc1cc(=O)[nH]c(=O)n1C(=O)Cc1ccccc1 — higher, 5.86%
- CN(C)C(=O)N1CCN(C(=O)[C@@H](Cc2ccccc2)NC(=O)[C@H]2O[C@@H](n3ccc(N)nc3=O)[C@H](O)[C@@H]2O)CC1 — higher, 2.21%
- FC(F)(F)c1cccc(Cn2ccc3ccc(-c4ccc5ccn(Cc6ccccc6)c5c4)cc32)c1 — higher, 11%
- CC1=C(C(=O)N(C)C)C(c2ccccc2OC(F)F)NC(=O)N1 (stereo unspecified) — lower, -5.88%
- O=C(c1cccc(C(F)(F)F)c1)N1CC[C@H]2[C@H](CCCN2Cc2cc(F)cc(F)c2)C1 — lower, -2.78%
- CC1=CC2=NC(=O)/C(=C/c3coc4ccccc4c3=O)C(=N)N2O1 — lower, -66.6%
- CCOC(=O)C1=C(O)/C(=C/c2cc(C)n(-c3ccccc3)c2C)N=C1C — higher, 8.38%
- COc1ccc2c(C(C)c3ccc(N)cc3)cn(C)c2c1 (stereo unspecified) — higher, 5.87%
- CN1C(=O)C2CC(O)C(SC3CC4C(=O)N(C)C(=O)C4CC3O)CC2C1=O (stereo unspecified) — higher, 1.65%
- COc1ccc(Cn2ccc3ccc(-c4ccc5ccn(Cc6ccccc6C)c5c4)cc32)cc1 — higher, 15.1%
- O=C(Nc1ccc(F)cc1)N1CCCC(c2nc3c(nnn3Cc3ccccc3Cl)c(=O)[nH]2)C1 (stereo unspecified) — lower, 0.69%
- Cc1ccc(NC(=O)N2CCC(c3nc4c(nnn4Cc4c(F)cccc4Cl)c(=O)[nH]3)CC2)cc1 — higher, 3.25%
- COc1cccc(N2CCN(CC(=O)N(C)Cc3ccc(F)cc3)CC2)c1 — lower, -1.77%
- O=C1CCCCC1C(=O)c1ccccc1 (stereo unspecified) — lower, -0.64%
- C[C@H](O)[C@@H]1C(=O)N2CCc3c([nH]c4c(-c5ccc6c(c5)OCO6)cccc34)[C@@H]2C[C@@H]1N(C)C(=O)c1ccco1 — higher, 5.15%
- Cc1ccc(C(=O)c2ccc(N3CCN(C)CC3)c([N+](=O)[O-])c2)cc1 — lower, -0.77%
- CC(C)NC(=O)c1ccc(Sc2ccccc2)c([N+](=O)[O-])c1 — lower, -3.38%
- COc1ccccc1C(=O)N1O[C@]23C=C[C@]14C[C@@H](O)CC[C@]4(C)C2CC[C@]1(C)[C@@H]([C@H](C)/C=C/[C@H](C)C(C)C)CC[C@H]13 (stereo partly specified) — higher, 4.71%
- CCOc1ccc(-c2n[nH]c(=S)n2/N=C/c2cc3c(cc2[N+](=O)[O-])OCO3)cc1 — higher, 4.13%
- CSc1ccc(/C=N/N2CCN(Cc3ccccc3Cl)CC2)cc1 — lower, -3.03%
- O=C1[C@@H](c2ccccc2)[C@@H](c2ccccc2)N1c1ccccc1 — higher, 2.62%
- CCOC(=O)[C@]12CCCC3=C1N(CCC3)C(=O)[C@@H](CC(=O)NCc1cccs1)C2 — lower, -1.37%
- C=CCN1C(=O)[C@@H](CC(=O)NCCCOCCCC)[C@]2(C(=O)OCC)CCCCC/C=C/12 — lower, 0.69%
- OC(c1ccccc1)c1nc(/C=C/c2ccc(C(F)(F)F)cc2)cs1 (stereo unspecified) — higher, 3.22%
- O=C(Nc1nonc1-c1ccc(Cl)cc1)c1ccco1 — lower, -0.35%
- O=C(Nc1c(-c2ccccc2)nc2c(Br)cc(Br)cn12)c1ccco1 — higher, 7.88%
- COC(=O)C1=C(C)N(Cc2ccc(F)cc2)C(=S)NC1c1cccc(Cl)c1 (stereo unspecified) — higher, 3.4%
- N[C@@H](Cc1ccccc1)C(=O)N1CCC[C@@H]1C(=O)N1CCC2CCN(S(=O)(=O)c3ccccc3)CC21 (stereo partly specified) — lower, 0.99%
- COC(=O)Cc1nnn2c1[C@H](C)[C@@H](OC)c1cc(Br)ccc1-2 — lower, -0.28%
- Clc1ccc(C(Cn2ccnc2)OCc2ccsc2Cl)c(Cl)c1 (stereo unspecified) — higher, 2.12%
- CCN=C1SC(CC(=O)Nc2ccc(C)cc2)C(=O)N1CC (stereo unspecified) — lower, -2.97%
- Cc1c(Cl)cccc1NC(=O)CC1SC(=NCC2CCCO2)NC1=O (stereo unspecified) — lower, -0.81%
- CC(=O)N1C[C@@H](CO)[C@@H](N(C)C(=O)C(C)(C)C)C[C@H]1c1ccccc1Br — lower, -1.82%
- C[C@@H]1COc2cccc(N3CCCC3)c2S(=O)(=O)N1C — lower, 1%
- O=C(CN1C(=O)NC(Cc2c[nH]c3ccccc23)C1=O)Nc1ccccc1C(F)(F)F (stereo unspecified) — higher, 2.5%
- CC1CCN(C(=O)c2ncn3c2C(=O)N[C@@H](C)C3)CC1 — higher, 1.9%
- O=C(N1CCOCC1)N1CC[C@H]2[C@H](CCCN2Cc2ccc(F)cc2)C1 — lower, -0.35%
- C=CCN1C(=O)[C@@H](CC(=O)N2CCN(C(=O)OCC)CC2)[C@]2(C(=O)OCC)CCCCC/C=C/12 — higher, 1.94%
- COc1ccc(CSc2nnc(-c3cccc(C)c3)n2C)cc1 — lower, -0.02%
- COc1ccc(-n2c(SCC(=O)Nc3ccc(C)c(Cl)c3)nc3ccccc3c2=O)cc1 — higher, 16.1%
- COc1ccc(CN2C(=O)N3Cc4cc(OC)ccc4C3CS2(=O)=O)cc1 (stereo unspecified) — higher, 1.88%
- COCCCNC(=O)C[C@H]1C[C@@]2(C(=O)OC)C(=C[C@H](C(C)(C)C)O[C@@H]2C)N(Cc2ccc(Cl)cc2Cl)C1=O — higher, 1.45%
- COC(=O)[C@]12C[C@H](CC(=O)NCCc3ccccc3OC)C(=O)N(Cc3ccccc3)C1=C[C@H](C(C)C)O[C@@H]2C1CC1 — lower, 0.77%
- C=CCn1c(N)cc(=O)nc1SCC(=O)Nc1cccc2ccccc12 — higher, 3.99%
- Cc1ccc(-n2c(SCC(=O)Nc3cccc4ccccc34)nnc2-c2ccccn2)cc1 — higher, 3.79%
- CC(C)N1CCCCC(NC(=O)C(C)(C)C)C1=O (stereo unspecified) — lower, 0.73%

For COc1ccc(CNC(=O)COC(=O)C2=Cc3ccccc3OC2)cc1, the inhibition was 78.9% (active).
With O=C1Oc2ccccc2C(=O)/C1=C/c1ccccc1O the inhibition was 51% (active).
With O=C(NNc1c2ccccc2nc2ccccc12)c1cc2ccccc2cc1O the inhibition was 49.2% (active).
For Oc1c(Cl)cc(Cl)c(Cl)c1Cc1c(O)c(Cl)cc(Cl)c1Cl, the inhibition was 94% (active).
In the case of O=[N+]([O-])c1cc(Cl)cc(/C=N/NC(=S)Nc2cc(S(=O)(=O)N3CCOCC3)ccc2Cl)c1O, the inhibition is reported as 37.7% (active).
In the case of Cn1c2ccccc2c2cc(/C=C(\NC(=O)c3ccccc3)C(=O)NCC(=O)O)ccc21, the inhibition is reported as 35.8% (active).
In the case of C[C@H]([C@@H](O)[C@@H](O)[C@@H](C)C(C)(C)C)[C@H]1CC[C@H]2C3CC[C@H]4C[C@H](OS(=O)(=O)O)[C@@H](OS(=O)(=O)O)C[C@]4(C)[C@H]3CC[C@]12C (stereo partly specified), the inhibition is reported as 88.4% (active).
In the case of CCCOc1ccc(Cn2c(O)cc(=O)[nH]c2=O)cc1, the inhibition is reported as 37.6% (active).
With Cc1cc(/C=C2/C(=N)N3C(=NC2=O)SN=C3S(C)(=O)=O)c(C)n1-c1ccccc1 the inhibition was 58.3% (active).
In the case of Cc1ccc(C)c(Cn2nnc3c(=O)[nH]c(C(=O)Nc4ccc(F)cc4)nc32)c1, the inhibition is reported as 60.2% (active).
For Cc1ccc(Sc2cc(C(=O)c3ccccc3C(=O)O)ccc2[N+](=O)[O-])cc1, the inhibition was 72.1% (active).
With CSc1ccc(C=Nn2c(-c3ccc(F)cc3)n[nH]c2=S)cc1 the inhibition was 45.4% (active).
With O=C(Nc1nc(-c2ccco2)c(-c2ccco2)s1)c1ccco1 the inhibition was 70.5% (active).
For Cc1ccc(NC(=O)CC2S/C(=N/N=C3\CCCc4ccccc43)NC2=O)cc1 (stereo unspecified), the inhibition was 42.2% (active).
For CC(C)(C)C1C/C(=C/c2ccco2)C(=O)/C(=C/c2ccco2)C1 (stereo unspecified), the inhibition was 44.8% (active).
With CCOc1ccc(-n2c(SCC(=O)Nc3cc(C(=O)O)ccc3Cl)nc3ccccc3c2=O)cc1 the inhibition was 46.3% (active).
With Cc1ccccc1-n1c(SCC(=O)Nc2cccc3ccccc23)nc(O)cc1=O the inhibition was 42.6% (active).
